Pf apPOL inh: Pf-apPOL DNA polymerase inhibition | AID 1794808 | 210,000 tested, 0.25% active | inhibition, % at 10 µM | Recombinant Pf-apPOL, molecular beacon fluorescence, 1.5 h
mHTT-CaM PPI inh: disrupts binding of mutant huntingtin to calmodulin; P42858; AlphaScreen His-mHTT/GST-CaM binding, luminescence; inhibition, % at 15 µM; 190,000 tested, 3.6% active; AID 1671202;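 also: 0% = both proteins with DMSO and 100% = one protein alone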
* = called active by the depositor; . = not tested or not shown. Only some compounds are listed: those with a hit (about 3.5% of all), similar ones and a draw of the others. Rule as the data show it: active = inhibition above about 50%; inactive = the rest.

SMILES	Pf apPOL inh	mHTT-CaM PPI inh
CCn1c(N2CCC(C(=O)N3CCN(c4ccccn4)CC3)CC2)cc(=O)n(C)c1=O	-1	53*
Cc1nc2c(C(=O)NC3CCCCC3)cnn2c(C)c1Cc1ccccc1Cl	-2	2
COc1cccc(CN2CCc3c(cc(C(=O)Nc4ccc(F)cc4C)n3C)C2)c1	-6	65*
O=C(c1cccnc1)N1CCN(c2ncnc3c2CCC3)CC1	2	0
CCc1ccc(-c2cc(O)cc3sc(=O)oc23)cc1	6	73*
CC(C)c1ccc(-n2ccnc(NC(=O)c3cccc(F)c3)c2=O)cc1	-3	14
O=S(=O)(c1ccccc1)N1N=C(c2cccs2)CC1c1ccc(Br)cc1 (centres undefined)	-54	-4
Cc1ccccc1NC(=O)c1c[nH]c2ccccc2c1=O	1	0
Cc1ccc(NC(=O)/C(C#N)=C/c2cc(C)n(-c3cccnc3)c2C)cc1C	-8	52*
Cc1cccc(NC(=O)c2ccc(Cl)c(Cl)c2)n1	1	-14
Cc1ccc(Cl)cc1NC(=O)CN(C)S(=O)(=O)c1ccc2[nH]c3c(c2c1)CCCC3	-2	42
Cc1ccccc1NCN1C(=O)S/C(=C\c2ccc(F)cc2)C1=O	-5	28
O=C(O)C=Cc1ccc(OC(F)(F)F)cc1	-8	.
COc1ccc(OCC(=O)N2CCC3(CC2)Nc2cccnc2NC3=NC(C)(C)C)cc1	-1	16
CCOC(=O)Oc1ccc2c(=O)c(-c3ccccc3Cl)coc2c1	-3	16
CCc1ccc(S(=O)(=O)NCCC2CCN(C(=O)c3ccccc3)CC2)cc1	-4	39
Cc1ccccc1N1C(=O)NC(=O)/C(=C\c2cn(CC(=O)N3CCOCC3)c3ccccc23)C1=O	-11	25
Cc1cccc(CN2CCCn3nc(C(=O)NCc4ccc(N(C)C)cc4)cc3C2=O)c1	0	55*
O=c1[nH]cnc2cc3c(=O)[nH]cnc3cc12	.	12
N=c1c(C(=O)NCc2ccccc2)cc2c(=O)n3ccccc3nc2n1Cc1ccco1	11	85*
COc1ccc(S(=O)(=O)NCc2ccc(F)cc2)cc1OC	68*	-1
O=C1OC(c2ccccc2Cl)=N/C1=C\c1ccc(Cl)cc1	-7	3
Cc1ccc(C)c(N2CCN(C(=O)c3c(C)sc4ccn(C)c(=O)c34)CC2)c1	0	92*
CN(C)c1ccc(C(=O)Nc2nnc(-c3ccc(Br)cc3)o2)cc1	-30	60*
CC(C)c1noc(C2CCCCN2CC(=O)Nc2ccccn2)n1 (centres undefined)	-1	-3
SMILES	Pf apPOL inh	mHTT-CaM PPI inh
CC(=O)N1CCN(c2nc3c(s2)CC(C(=O)NCCC2CCN(C)CC2)CC3)CC1 (centres undefined)	-4	2
Cc1ccc(C(=O)N=C2SCCN2C(=O)c2ccc(C)s2)s1	0	87*
Cc1cc2cc(CNC(=O)c3ccccc3[N+](=O)[O-])ccc2n1C	-13	25
COc1cc(C(CCN2CCCC2)c2c(OC)cc(OC)c3ccc(=O)oc23)cc(OC)c1OC (centres undefined)	-3	8
O=c1c(N=Cc2ccccc2)cc2[nH]c3ccccc3c2n1-c1ccccc1	-5	99*
O=C(C=Cc1ccc2c(c1)OCO2)NC1CCCCC1N1C(=O)CSC1=O (centres undefined)	3	7
Cc1ccc(C2Oc3ccccc3C3=C2C(c2cccs2)n2ncnc2N3)cc1 (centres undefined)	-4	38
O=C(/C=C/c1ccco1)Nc1ccc(NC(=O)c2ccco2)cc1	-6	30
CC(=O)N1CCC(c2cnn(-c3cccc(C)c3)c2)CC1	1	100*
Cn1nc(C(=O)NCc2ccccc2)c2c1CCN(C(=O)c1ccc(C#N)cc1)C2	-2	21
COc1ccccc1CNC(=O)C(=O)Nc1cccc(F)c1	-8	-1
COc1ccccc1NC(=O)c1ccc2c(c1)-c1ccccc1C2=O	0	2
O=C(CC1CCCC1)NC1CCCN(c2cc(N3CCCC3)ncn2)C1 (centres undefined)	-6	2
c1ccc(CNc2cc(-n3cccn3)ncn2)cc1	0	-6
O=C1[C@H](Cc2ccccc2)NC/C=C\C[C@H](c2ccc(Cl)cc2)N1Cc1ccc(Cl)cc1	-6	99*
Clc1ccc(-c2csc(Nc3ccccc3)n2)cc1	0	.
C[C@H](c1ccccc1)N1C[C@@H](COCc2ccccc2)Oc2cc(N3CCC[C@@H]3CO)ccc2S1(=O)=O	-4	68*
O=C(Nc1nccs1)Nc1ccccc1Br	5	-2
CCn1cc2c3c(cccc31)CN(C(=O)c1cccc(OC)c1)CC2	-2	69*
COC(=O)c1cccc(NC(=O)N2CCC3(CC2)Nc2cc(F)ccc2-n2cccc23)c1	-3	53*
Cc1ccc(Cl)cc1N1CCN(CC(O)COc2ccccc2[N+](=O)[O-])CC1 (centres undefined)	6	91*
Cc1ccc(S(=O)(=O)N2CCC(c3nc4cccnc4n3C)C2)cc1Cl (centres undefined)	-2	1
CCCN1CCC(=O)N([C@H](COc2ccccc2)Cc2ccccc2)CC1	-8	7
Cc1ccc(CNC(=O)c2cccc(C3CCCN(C(=O)NC(C)C)C3)c2)cc1C (centres undefined)	6	-3
O=C(Cc1csc(NC(=O)c2ccco2)n1)NCc1cccs1	3	-4
SMILES	Pf apPOL inh	mHTT-CaM PPI inh
NC(=O)c1cnc2n(c1=O)CCS2	-4	.
Cc1ccc2[nH]c3c(c2c1)CCCC3NCCCN(C)C (centres undefined)	-1	36
CC(C)(C)C1CCC(OCC(O)CN2CCC(CN3C(=O)c4cccc5cccc(c45)C3=O)CC2)CC1 (centres undefined)	28	100*
COc1ccc(-c2csc(=Nc3ccccc3)n2CCCN(C)C)cc1	2	45
Cc1cccc(NS(=O)(=O)c2cc(Cl)ccc2Cl)c1C	-4	-26
O=C1OC(c2ccc(Oc3ccccc3)cc2)=C/C1=C\c1ccco1	3	78*
Cc1ccc(-c2csc(Nc3ccc(Oc4ccccc4)cc3)n2)cc1	-3	68*
O=C1NC2=C(C(=O)c3ccccc32)C(c2ccccc2)N1 (centres undefined)	-64	28
O=C(NC1CCCC1)N1CCC(CCOc2ccncc2)CC1	-7	-1
COc1ccc(CN2CCC(O)CC2)c(C)c1C	-12	-4
CC(=O)Nc1ccccc1NC(=O)Cc1ccc(Cl)cc1	95*	-1
O=C1c2cccnc2C(=O)N1c1ccc(N2C(=O)c3cccnc3C2=O)c(Cl)c1	0	63*
O=C1C2C3C=CC(O3)C2C(=O)N1c1cc(C(F)(F)F)ccc1Cl (centres undefined)	-3	-4
CCOc1ccc(N2CC(c3nnc(NC(=O)c4cccc(Cl)c4)o3)CC2=O)cc1 (centres undefined)	-2	77*
O=C(NC(c1ccccc1)c1ccccc1)c1ccccn1	8	-20
CNC(=O)c1ccc(-c2noc(C)n2)cc1	-5	1
CC(=O)c1cccc(N2C(=O)C3C4C=CC(CO)(O4)C3C2=O)c1 (centres undefined)	8	-3
Cc1ccc(C(=O)N2CCN(c3nnc4ccc(Cl)cn34)CC2)cc1F	12	36
Cc1onc(-c2ccccc2)c1C(=O)CN1CCN(c2nc3cc(Cl)ccc3s2)CC1	-8	.
